Data on 4 compounds can be found in PubChem BioAssay (EPA / NIEHS).

SMILES strings stand for the structures. Several values for one entry are separate records, joined by “and”; a condition that tells them apart may be missing. Identical values can stand only once. The source holds several records for some structures; these can differ, active in one and inactive in another. Activity calls are given as the source filed them. Rule for the calls: active = hit-call score of the fitted dose curve at least 0.9, where 1 is the maximum; inactive = score below 0.9.

Conditions in all cases: mRNA level, 48 h; actives raise or lower the signal
Read-out in assay [1]: Alkaline Phosphatase, Placental (ALPP) gene, ALPP (gene 250)
Nature of the assay: LTEA_HepaRG_ALPP: Life Technologies and Expression Analysis (LTEA) Assay for Alkaline Phosphatase, Placental (ALPP) gene using HepaRG (AID 2283468).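 For AC50: differentiated human HepaRG liver cells in serum-free induction medium.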 The essentials:
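Expression of ALPP was quantified by qRT-PCR against three housekeeping genes in human HepaRG cultures treated for 48 h with an eight-point concentration series up to 100 uM. Activity in either direction was fitted relative to 0.5% DMSO.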

Read-out in assay [2]: Bcl-2 (BAD) gene, BAD (gene 572)
Nature of the assay: LTEA_HepaRG_BAD: Life Technologies and Expression Analysis (LTEA) Assay for Bcl-2 (BAD) gene using HepaRG (AID 2283469). The essentials:
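HepaRG, 48 h exposure, 8-pt half-log curve from 100 uM in 0.5% DMSO, duplicates. Readout: TaqMan qRT-PCR for BAD mRNA, housekeeping-normalised (ACTB/GAPDH/POLR2A); gain or loss fitted against DMSO baseline.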

Read-out in assay [3]: Bcl-2 (BAX) gene, BAX (gene 581)
Nature of the assay: LTEA_HepaRG_BAX: Life Technologies and Expression Analysis (LTEA) Assay for Bcl-2 (BAX) gene using HepaRG (AID 2283470). The essentials:
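Gene expression measured by Fluidigm qRT-PCR with three housekeeping genes for normalisation. HepaRG cells, plated 48 h beforehand, treated 48 h at up to 100 uM (8-point, half-log) in 0.5% DMSO. Bidirectional fitting versus DMSO.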

Read-out in assay [4]: adenosine kinase (ADK) gene, ADK (gene 132)
Nature of the assay: LTEA_HepaRG_ADK: Life Technologies and Expression Analysis (LTEA) Assay for adenosine kinase (ADK) gene using HepaRG (AID 2283471). Put shortly:
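Read-out is ADK transcript level measured by qRT-PCR and normalised to three housekeeping genes. Cells are human HepaRG, dosed for 48 h at up to 100 uM in 0.5% DMSO. Gain or loss of signal is fitted against DMSO controls.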

Read-out in assay [5]: Alpha-fetoprotein (AFP) gene, AFP (gene 174)
Description: LTEA_HepaRG_AFP: Life Technologies and Expression Analysis (LTEA) Assay for Alpha-fetoprotein (AFP) gene using HepaRG (AID 2283472). Put shortly:
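AFP transcript measured by TaqMan qRT-PCR with three housekeeping genes for normalization, after 48 h chemical treatment of HepaRG cells (top 100 uM, half-log steps, 0.5% DMSO). Gain or loss fitted against vehicle.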

Read-out in a further assay: BCL2L11 (gene 10018)
Description: LTEA_HepaRG_BCL2L11: Life Technologies and Expression Analysis (LTEA) Assay for Bcl-2 (BCL2L11) gene using HepaRG (AID 2283473). The essentials: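 Cells were plated, cultured 48 h, switched to serum-free induction medium, then dosed in duplicate for 48 h at eight half-log concentrations up to 100 uM. Lysates underwent RNA isolation and TaqMan qRT-PCR; gain or loss versus DMSO was fitted.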

Read-out in assay [6]: Apoptosis regulator Bcl-2 (Homo sapiens) (UniProt P10415)
Description: LTEA_HepaRG_BCL2: Life Technologies and Expression Analysis (LTEA) Assay for Bcl-2 gene using HepaRG (AID 2283475). Put shortly: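 qRT-PCR of BCL2 transcript, normalized to three housekeeping genes (ACTB, GAPDH, POLR2A), after 48 h chemical exposure of HepaRG cells; concentrations top 100 uM with half-log dilutions, 0.5% DMSO vehicle, duplicates; changes up or down fitted relative to vehicle.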

Read-out in assay [7]: Bcl-2 (BID) gene, BID (gene 637)
Description: LTEA_HepaRG_BID: Life Technologies and Expression Analysis (LTEA) Assay for Bcl-2 (BID) gene using HepaRG (AID 2283476). Put shortly:
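Duplicate 48 h treatments of HepaRG cells in serum-free induction medium spanned 100 uM downward in half-log steps, 0.5% DMSO. Transcript change quantified by qRT-PCR against three housekeeping genes, fitted up or down versus DMSO.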

Read-out in a further assay: Caspase-3 (Homo sapiens) (UniProt P42574)
Description: LTEA_HepaRG_CASP3: Life Technologies and Expression Analysis (LTEA) Assay for cysteine-aspartic acid protease (CASP3) using HepaRG (AID 2283477). The essentials:
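In HepaRG liver cells dosed for 48 h at up to 100 uM (eight-point, duplicate), CASP3 expression changes are scored by qRT-PCR. Activity is fitted in both directions with 0.5% DMSO as baseline.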

Read-out in assay [8]: Cytochrome P450 (CYP24A1), CYP24A1 (gene 1591)
Description: LTEA_HepaRG_CYP24A1: Life Technologies and Expression Analysis (LTEA) Assay for Cytochrome P450 (CYP24A1) using HepaRG (AID 2283478). Put shortly: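 Human liver HepaRG cultures receive each chemical for 48 h across an eight-point half-log series topping at 100 uM in 0.5% DMSO. Induction or suppression of CYP24A1 mRNA is scored relative to vehicle after housekeeping-gene normalization.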

Read-out in assay [9]: Cytochrome P450 (CYP1A2), CYP1A2 (gene 1544)
Description: LTEA_HepaRG_CYP1A2: Life Technologies and Expression Analysis (LTEA) Assay for Cytochrome P450 (CYP1A2) using HepaRG (AID 2283479). Put shortly:
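Assesses CYP1A2 mRNA in human HepaRG liver cells after 48 h chemical exposure at up to 100 uM. Values come from qRT-PCR with bidirectional curve fitting relative to DMSO.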

Read-out in assay [10]: cysteine-aspartic acid protease (CASP8), CASP8 (gene 841)
Nature of the assay: LTEA_HepaRG_CASP8: Life Technologies and Expression Analysis (LTEA) Assay for cysteine-aspartic acid protease (CASP8) using HepaRG (AID 2283480). The essentials: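 qRT-PCR readout of CASP8 mRNA, normalized to three housekeeping genes, after 48 h chemical exposure of HepaRG cells; 8-point half-log series, top 100 uM, 0.5% DMSO vehicle. Bidirectional curve fitting against DMSO baseline.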

Read-out in assay [11]: Cytochrome P450 (CYP2B6), CYP2B6 (gene 1555)
Nature of the assay: LTEA_HepaRG_CYP2B6: Life Technologies and Expression Analysis (LTEA) Assay for Cytochrome P450 (CYP2B6) using HepaRG (AID 2283481). Put shortly: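 Using 48 h treatment of HepaRG cells in serum-free induction medium, concentrations spanned half-log steps from 100 uM in 0.5% DMSO vehicle. CYP2B6 mRNA induction or loss is scored by qRT-PCR against DMSO.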

Read-out in assay [12]: Cytochrome P450 2C19 (Homo sapiens) (UniProt P33261)
Nature of the assay: LTEA_HepaRG_CYP2C19: Life Technologies and Expression Analysis (LTEA) Assay for CYP2C19 using HepaRG (AID 2283482). Put shortly: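 Human HepaRG liver cells received test chemicals for 48 h (highest 100 uM, half-log dilutions in 0.5% DMSO). CYP2C19 mRNA induction or loss is read by multiplexed qRT-PCR and fitted in both directions versus vehicle.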

Read-out in the next assay: CYP2C8 (gene 1558)
Nature of the assay: LTEA_HepaRG_CYP2C8: Life Technologies and Expression Analysis (LTEA) Assay for CYP2C8 using HepaRG (AID 2283483). The essentials:
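HepaRG (human liver line), 48 h chemical exposure, 8-pt half-log series from 100 uM, 0.5% DMSO vehicle. Readout: CYP2C8 transcript by qRT-PCR, housekeeping-normalized. Bidirectional fit vs DMSO baseline.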

Read-out in the next assay: CYP2C9 (gene 1559)
Description: LTEA_HepaRG_CYP2C9: Life Technologies and Expression Analysis (LTEA) Assay for CYP2C9 using HepaRG (AID 2283484). The essentials: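 HepaRG, 48 h dosing, 8-pt half-log series, top 100 uM, 0.5% DMSO vehicle. Read-out: CYP2C9 transcript by TaqMan qRT-PCR, housekeeping-normalized (ACTB/GAPDH/POLR2A). Gain or loss fitted vs DMSO baseline.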

Read-out in the next assay: CYP2E1 (gene 1571)
Nature of the assay: LTEA_HepaRG_CYP2E1: Life Technologies and Expression Analysis (LTEA) Assay for CYP2E1 using HepaRG (AID 2283485). Put shortly: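 CYP2E1 transcript measured by Fluidigm qRT-PCR against three housekeeping genes in human HepaRG cells treated 48 h (top 100 uM, half-log steps, 0.5% DMSO vehicle). Gain or loss fitted relative to DMSO baseline.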

Read-out in another assay: CYP4A11 (gene 1579)
Description: LTEA_HepaRG_CYP4A11: Life Technologies and Expression Analysis (LTEA) Assay for CYP4A11 using HepaRG (AID 2283486). The essentials: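 Readout is CYP4A11 mRNA induction or suppression (qRT-PCR, ACTB/GAPDH/POLR2A normalization) in human HepaRG cells after 48 h chemical treatment, concentrations to 100 uM in 0.5% DMSO, fitted bidirectionally against vehicle.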

Read-out in assay [13]: Cytochrome P450 3A4 (Homo sapiens) (UniProt P08684)
Nature of the assay: LTEA_HepaRG_CYP3A4: Life Technologies and Expression Analysis (LTEA) Assay for CYP3A4 using HepaRG (AID 2283487). The essentials:
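HepaRG, 48 h exposure, 8-pt CRC from 100 uM (half-log), 0.5% DMSO, duplicates; serum-free induction medium. Readout: CYP3A4 mRNA, qRT-PCR, ACTB/GAPDH/POLR2A normalization. Bidirectional fit vs DMSO.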

Read-out in assay [14]: Apolipoprotein A-V (APOA5) gene, APOA5 (gene 116519)
Nature of the assay: LTEA_HepaRG_APOA5: Life Technologies and Expression Analysis (LTEA) Assay for Apolipoprotein A-V (APOA5) gene using HepaRG (AID 2283474). The essentials: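 Human liver HepaRG cells are treated 48 h with test chemicals (100 uM top, half-log dilutions, 0.5% DMSO). APOA5 mRNA induction or loss is measured by qRT-PCR relative to vehicle.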

Chain of Cytochrome P450 2C19 (Homo sapiens) (P33261 whole entry, looked up): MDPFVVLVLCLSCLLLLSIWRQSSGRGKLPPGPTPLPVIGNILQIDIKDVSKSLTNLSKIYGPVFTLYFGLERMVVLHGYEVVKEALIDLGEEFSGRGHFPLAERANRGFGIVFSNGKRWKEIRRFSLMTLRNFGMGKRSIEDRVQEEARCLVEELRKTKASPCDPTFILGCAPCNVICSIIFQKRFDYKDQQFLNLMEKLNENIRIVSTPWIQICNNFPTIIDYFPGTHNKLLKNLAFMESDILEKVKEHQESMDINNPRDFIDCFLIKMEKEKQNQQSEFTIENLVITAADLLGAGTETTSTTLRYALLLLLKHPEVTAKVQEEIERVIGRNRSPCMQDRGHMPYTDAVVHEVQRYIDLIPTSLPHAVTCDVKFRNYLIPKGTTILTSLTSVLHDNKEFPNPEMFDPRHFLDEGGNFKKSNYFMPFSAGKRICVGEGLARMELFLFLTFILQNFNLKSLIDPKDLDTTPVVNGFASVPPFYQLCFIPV
Chain of Apoptosis regulator Bcl-2 (Homo sapiens) (P10415 whole entry, looked up): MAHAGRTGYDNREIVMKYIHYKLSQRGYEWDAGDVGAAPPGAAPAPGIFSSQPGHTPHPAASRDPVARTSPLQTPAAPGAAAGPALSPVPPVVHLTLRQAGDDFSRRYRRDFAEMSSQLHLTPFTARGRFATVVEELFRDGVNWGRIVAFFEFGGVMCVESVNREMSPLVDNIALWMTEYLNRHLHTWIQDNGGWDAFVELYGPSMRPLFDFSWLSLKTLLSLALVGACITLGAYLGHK
Chain of Cytochrome P450 3A4 (Homo sapiens) (P08684 whole entry, looked up): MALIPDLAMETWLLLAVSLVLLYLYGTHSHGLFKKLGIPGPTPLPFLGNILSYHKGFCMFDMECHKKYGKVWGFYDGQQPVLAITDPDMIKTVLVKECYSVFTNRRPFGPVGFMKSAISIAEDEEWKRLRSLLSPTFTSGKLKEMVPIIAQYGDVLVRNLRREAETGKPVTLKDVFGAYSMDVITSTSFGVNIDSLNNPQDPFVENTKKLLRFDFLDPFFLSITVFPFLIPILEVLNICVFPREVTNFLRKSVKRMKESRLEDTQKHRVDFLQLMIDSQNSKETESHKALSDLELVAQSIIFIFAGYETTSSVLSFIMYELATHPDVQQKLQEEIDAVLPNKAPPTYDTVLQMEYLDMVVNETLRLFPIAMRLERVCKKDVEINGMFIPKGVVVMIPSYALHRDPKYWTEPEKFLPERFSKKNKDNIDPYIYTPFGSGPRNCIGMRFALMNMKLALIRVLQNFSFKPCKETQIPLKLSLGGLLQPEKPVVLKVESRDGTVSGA
Chain of Caspase-3 (Homo sapiens) (P42574 whole entry, looked up): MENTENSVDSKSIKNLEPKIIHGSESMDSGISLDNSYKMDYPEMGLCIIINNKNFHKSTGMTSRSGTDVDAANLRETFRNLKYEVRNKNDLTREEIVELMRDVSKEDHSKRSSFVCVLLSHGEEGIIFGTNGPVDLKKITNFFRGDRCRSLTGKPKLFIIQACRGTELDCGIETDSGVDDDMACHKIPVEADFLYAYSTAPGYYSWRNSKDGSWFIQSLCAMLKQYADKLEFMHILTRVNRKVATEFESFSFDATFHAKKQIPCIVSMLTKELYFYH

As to `CCON=C(CC)C1=C(O)CC(c2c(C)cc(C)cc2C)CC1=O` (stereo not given), the outcome (in assay [1]; in assay [2]; in assay [3]; in [4]; in assay [5]; with BCL2L11 (gene 10018)) was inactive. Besides, the call (in assay [6]; in assay [7]; in the assay with Caspase-3 (Homo sapiens); in assay [8]; in assay [9]; in assay [10]) was inactive. Besides, in the assay with CYP2C9 (gene 1559), the compound was classed as inactive. Moreover, the AC50 is 29.5 µM (active) in assay [11]; 23.5 µM (active) in assay [12]; 50 µM (active) with CYP2C8 (gene 1558); 43.6 µM (active) with CYP2E1 (gene 1571); 25 µM (active) with CYP4A11 (gene 1579).

Turning to `O=C(Nc1ccccc1)Nc1ccnc(Cl)c1`, the AC50 in assay [1] is 3.48 µM (active); in assay [2], 74.2 µM (active); in assay [4], 78.2 µM (active); in assay [5], 25.2 µM (active); in assay [6], 69.8 µM (active); in the assay with Caspase-3 (Homo sapiens), 69.9 µM (active). The AC50 is 25.8 µM (active) in [9]; 88.4 µM (active) in assay [11]; 79 µM (active) in assay [12]; 75.6 µM (active) with CYP2C9 (gene 1559); 25.4 µM (active) in the assay with CYP2E1 (gene 1571); 36.6 µM (active) with CYP4A11 (gene 1579). The AC50 in assay [13] is 70.8 µM (active). The compound was called inactive (in [3]; with BCL2L11 (gene 10018); in assay [7]; in assay [8]; in [10]; with CYP2C8 (gene 1558)).

As for `CCOc1cc(Oc2ccc(C(F)(F)F)cc2Cl)ccc1[N+](=O)[O-]`, the AC50 in assay [1] is 40.3 µM (active); in assay [5], 39.1 µM (active); in assay [14], 30.8 µM (active); in [6], 33.5 µM (active); in assay [9], 5.27 µM (active); in assay [11] it was 34.4 µM (active). Besides, the AC50 in [12] was 69.3 µM (active); in the assay with CYP2C8 (gene 1558), 74.2 µM (active); with CYP2C9 (gene 1559) it was 35.7 µM (active); in the assay with CYP2E1 (gene 1571), 24.8 µM (active); with CYP4A11 (gene 1579), 41.6 µM (active); in assay [13], 12.2 µM (active). Moreover, the result (in [2]; in assay [3]; in assay [4]; in the assay with BCL2L11 (gene 10018); in assay [7]; with Caspase-3 (Homo sapiens)) was inactive. The outcome in assay [8] and in assay [10] was inactive.

With `C=CCC1=C(C)C(OC(=O)C2C(C=C(C)C)C2(C)C)CC1=O` (stereo not given), the AC50 in [1] is 92.4 µM (active) and 71.1 µM (active); in [5], 90.3 µM (active) and 79.8 µM (active) and 66.3 µM (active); in assay [11], 12.1 µM (active) and 90.6 µM (active) and 11.7 µM (active); in [12], 91.5 µM (active); with CYP2C8 (gene 1558), 85.6 µM (active); in the assay with CYP2C9 (gene 1559), 87.4 µM (active). The concentration at half-maximal activity (AC50) with CYP2E1 (gene 1571) is 70.6 µM (active) and 76.7 µM (active) and 60.9 µM (active); with CYP4A11 (gene 1579), 93.2 µM (active) and 95.2 µM (active). Moreover, the result (in assay [1]; in assay [2]; in assay [3]; in [4]; with BCL2L11 (gene 10018); in [6]) was inactive. Besides, the compound was classed as inactive (in assay [7]; in the assay with Caspase-3 (Homo sapiens); in assay [8]; in [9]; in assay [10]; in [12]). The compound was called inactive (with CYP2C8 (gene 1558); with CYP2C9 (gene 1559); in assay [13]).

For orientation: AC50 means the midpoint of the concentration-response curve, whichever way the signal moves.
